Compound activity deposited in PubChem BioAssay by National Center for Advancing Translational Sciences (NCATS).
KAT2A inh: qHTS Assay for Inhibitors of GCN5L2 | 390,000 tested, 0.21% active | Potency, µM (titrated, usually from 58.9 µM), without a hit: at the top dose activity change, negative = inhibition, usual class: inhibitors | Histone acetyltransferase KAT2A (Homo sapiens), Q92830 | GCN5L2 HAT assay, ThioGlo1 CoA-SH fluorescence | AID 504327, 2011; also: % is scaled to controls: 0 for no effect and ±100 for the full control effect
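Enzyme at 20nM final was mixed with library compounds for 15 min at room temperature. Peptide H3(1-25) at 75uM, acetyl-CoA at 70uM and ThioGlo1 at 50uM were then added. Plates were read immediately and after 20 min (Ex340nm/Em540nm).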
USP1 inh: Inhibitors of USP1/UAF1: Primary Screen. AID 743255, 2014. recombinant USP1/UAF1, Ub-Rhodamine cleavage fluorescence. 390,000 tested, 0.23% active. Ubiquitin carboxyl-terminal hydrolase 1 (Homo sapiens), O94782. Potency, µM (series often up to 57.1 µM), inactives show at the top dose activity change, negative = inhibition, hits mostly inhibitors; also: % is scaled to controls: 0 for no effect and ±100 for the full control effect; nearly all actives have a fitted effect of over 60% in size
Target sequence (O94782 whole entry, looked up): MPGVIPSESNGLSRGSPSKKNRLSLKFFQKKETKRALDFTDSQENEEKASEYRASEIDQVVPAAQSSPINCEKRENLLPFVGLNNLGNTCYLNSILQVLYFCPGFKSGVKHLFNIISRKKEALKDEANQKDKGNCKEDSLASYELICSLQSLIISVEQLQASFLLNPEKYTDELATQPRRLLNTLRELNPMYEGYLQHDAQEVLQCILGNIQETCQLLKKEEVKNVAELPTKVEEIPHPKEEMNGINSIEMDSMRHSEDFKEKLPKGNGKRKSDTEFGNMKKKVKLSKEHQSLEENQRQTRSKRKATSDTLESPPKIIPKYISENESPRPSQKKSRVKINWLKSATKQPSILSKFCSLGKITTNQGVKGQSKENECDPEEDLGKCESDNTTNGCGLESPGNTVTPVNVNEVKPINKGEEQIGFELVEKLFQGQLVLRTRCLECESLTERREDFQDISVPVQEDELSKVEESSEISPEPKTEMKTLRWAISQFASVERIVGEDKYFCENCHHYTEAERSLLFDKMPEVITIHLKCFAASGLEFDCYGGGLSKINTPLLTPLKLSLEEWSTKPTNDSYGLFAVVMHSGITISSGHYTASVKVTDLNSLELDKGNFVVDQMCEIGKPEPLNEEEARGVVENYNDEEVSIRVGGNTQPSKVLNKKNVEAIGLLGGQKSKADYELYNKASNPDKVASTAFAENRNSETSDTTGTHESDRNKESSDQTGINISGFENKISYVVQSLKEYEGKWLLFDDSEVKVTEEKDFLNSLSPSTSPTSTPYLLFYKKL
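In this screen, compounds sit with the deubiquitinase complex (1nM) for 15 min at room temperature before Ub-Rho is added at 150nM final. Fluorescence rise is then followed for 6 reads every 60 seconds.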
VDR inh: Inhibitors of the vitamin D receptor (VDR): qHTS. 400,000 tested, 0.93% active. Potency, µM, for the others: max response, negative = inhibition, usual class: inhibitors. AID 504847, 2011. VDR-SRC2-3 peptide fluorescence polarization, 2 h; also: % is scaled to controls: 0 for no effect and ±100 for the full control effect
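Inhibition of the VDR/SRC2-3 peptide interaction is quantified by fluorescence polarization. Compounds (23 nl, pintool) incubate with the reagents for 2 hours at ambient room temperature.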
PTAP TSG101 blk: qHTS Assay for Iinhibitors of HIV-1 Budding by Blocking the Interaction of PTAP/TSG101; Tumor susceptibility gene 101 protein (Homo sapiens), Q99816; Fluorescence polarization, FITC-PTAP peptide / Tsg101 binding; Potency, µM (series often up to 115 µM), inactives show top-dose activity change, negative = inhibition, most hits filed as inhibitors; 340,000 tested, under 10 active; active = well fitted inhibition curve with a large enough effect in the main read-out, with a control signal flat, not every such curve was filed as active; inconclusive = small, poorly fitted or top-dose-only effect, or effect the other way, or a change in a side signal; inactive = no such curve, though single readings can be large or run the other way; also: % of control where 0% means no effect
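Compounds were pin-transferred onto Tsg101 binding domain (10 uM final) in HEPES pH 7.5 buffer, then FITC-PTAP peptide was added at 50 nM final. After 20 min at RT, polarization reported peptide displacement across a qHTS concentration series.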
PLK1 PBD block: qHTS for Inhibitors of PLK1-PDB (polo-like kinase 1 - polo-box domain): Primary Screen; Serine/threonine-protein kinase PLK1 (Homo sapiens), P53350; Plk1 PBD binding of FITC phosphopeptide, fluorescence polarization; Potency, µM, for the others: max response, negative = inhibition, usual class: inhibitors; 360,000 tested, 2.8% active; AID 720504, 2013; also: series mostly up to about 57 µM; % is scaled to controls: 0 for no effect and ±100 for the full control effect; nearly all actives have a fitted effect of over 65% in size
TbPYK confirm: qHTS of Trypanosoma Brucei Inhibitors: Confirmatory Assay for Cherry-picked Compounds; shares compounds with PLK1 PBD block; recombinant TbPYK, Kinase-Glo ATP luminescence; Potency, µM (series often up to 76.9 µM), for inactives: at the top dose activity change, negative = inhibition, usual class: inhibitors; 890 tested, 67% active; also: % is scaled to controls: 0 for no effect and ±100 for the full control effect; nearly all actives have a fitted effect of over 70% in size
TbPYK ADP-Glo: qHTS of Trypanosoma Brucei Inhibitors: Orthogonal Assay for Cherry-picked Compounds; Potency, µM (doses to about 76.9 µM), for the others: at the highest dose activity change, negative = inhibition, hits mostly inhibitors; shares compounds with PLK1 PBD block; AID 720584, 2013; 890 tested, 62% active; recombinant TbPYK, ADP-Glo luminescence, 60 min; also: % is scaled to controls: 0 for no effect and ±100 for the full control effect; nearly all actives have a fitted effect of over 75% in size
Starred values were filed as active, the others as inactive; u = inconclusive; x = no result shown. Hits are enriched below; roughly 3% of the tested compounds scored in any of these assays. Unless noted, calls follow the shape of the dose curve; as a rule, active = well fitted curve in the direction sought with a large enough effect; inconclusive = small, poorly fitted or top-dose-only effect, or another doubt; inactive = no such curve, though single readings can be large; an effect the other way counts as inactive or inconclusive. Potency is read from the fitted curve at half-maximal effect.

SMILES	KAT2A inh	USP1 inh	VDR inh	PTAP TSG101 blk	PLK1 PBD block	TbPYK confirm	TbPYK ADP-Glo
COc1cc2ccc(=O)oc2c(O)c1O	x	-19.6%	-18.9%	0.0%	-3.5%	28.2µM*	35.5µM*
COc1ccc(OCC(=O)NCc2ccc(Cl)cc2)cc1	-6.0%	-13.0%	3.4%	0.9%	-11.1%	x	x
COCCN(Cc1cc2cccc(C)c2n2nnnc12)C(=O)C(F)(F)F	-4.6%	-3.5%	-15.9%	4.3%	-5.4%	2.8%	-7.6%
O=c1nccc(N/N=C/c2ccccc2O)[nH]1	-1.8%	-5.5%	-18.4%	-9.1%	u	u	4.0%
COc1ccc(C(=O)Oc2c(Sc3ccc(C)cc3)c(C)nn2C(C)(C)C)c(OC)c1	-18.0%	-1.0%	-27.1%	x	x	x	x
O=[N+]([O-])c1cc2no[n+]([O-])c2cc1N1CCCCC1	x	u	39.8µM*	-0.2%	2.67µM*	2.24µM*	3.55µM*
Cn1nnnc1Sc1ncnc2scc(-c3ccccc3C(F)(F)F)c12	u	x	-20.0%	-0.9%	x	12.6µM*	28.2µM*
Cc1ccc(-c2nc(N)s[n+]2-c2ccccc2)cc1	6.31µM*	-18.4%	-25.5%	-1.4%	3.77µM*	2.24µM*	6.31µM*
Cc1ccc(NC(=S)Nc2ccc3cn[nH]c3c2)cc1C	-8.7%	-14.1%	8.7%	-5.4%	-6.3%	x	x
O=c1c2sc3ccccc3c2[nH]c(=S)n1CCN1CCOCC1	-19.4%	-10.1%	6.5%	-0.1%	-11.6%	3.98µM*	5.62µM*
COCc1[nH]nc2c1C(c1ccc(OC)c(OC)c1)C(C#N)=C(N)O2 (stereo unspecified)	-3.3%	-9.4%	-4.0%	-8.2%	-12.6%	x	x
NC(C(=O)O)c1nn[nH]n1 (stereo unspecified)	x	x	7.0%	x	x	x	x
CC1(C)CC(=O)C(C(C2=C(O)CC(C)(C)CC2=O)c2ccco2)C(=O)C1 (stereo unspecified)	-15.4%	-11.1%	u	0.7%	5.32µM*	12.6µM*	u
CN1CCN(c2nc(-c3ccc(Cl)s3)cs2)CC1	-7.7%	-8.8%	-11.5%	5.0%	18.9µM*	u	15.8µM*
COc1cc2c(cc1OC)C(c1ccc([N+](=O)[O-])cc1)NCC2 (stereo unspecified)	-3.2%	-8.5%	-17.7%	-3.6%	11.9%	-5.6%	-8.7%
Cc1ccc(S(=O)c2ccc([N+](=O)[O-])c3nonc23)cc1 (stereo unspecified)	x	15.8µM*	x	x	1.5µM*	-95.9%	11.2µM*
Cc1c(CBr)[n+](=O)c2c(n1[O-])C(Br)CCC2Br (stereo unspecified)	-24.1%	-4.0%	35.5µM*	0.3%	26.7µM*	1.12µM*	3.55µM*
CCN(CC)c1ccc(N=C2C(=O)Nc3ccccc32)cc1	-27.2%	31.6µM*	u	5.6%	-27.4%	u	-3.9%
O=S(=O)(NCCC(c1ccc(F)cc1)c1ccco1)c1ccccc1 (stereo unspecified)	-9.2%	-22.5%	u	-8.3%	21.2µM*	-3.1%	-5.3%
CC(C)Sc1nnc(CNC(=O)C23CC4CC(CC(C4)C2)C3)n1C1CCCCC1	-2.6%	-17.9%	1.7%	0.4%	-4.1%	5.62µM*	11.2µM*
COc1ccccc1Cc1c(-c2ccco2)nc2c(C)cc(Br)cn12	x	x	x	x	11.9µM*	-14.5%	-26.1%
Cc1csc(N=Nc2ccc(N(C)C)cc2)[n+]1[O-]	x	-25.8%	x	x	-2.0%	17.8µM*	12.1%
Cn1ccnc1SCc1cccc([N+](=O)[O-])c1	-3.0%	-7.6%	19.9%	2.1%	-6.9%	x	x
O=C(O)COCC(=O)NCc1csc2ccccc12	-1.5%	-8.1%	-3.4%	-1.4%	-1.4%	x	x
CCOC(=O)c1ccc(NC(=O)CN2C(=O)CSC2=O)cc1	-4.3%	-11.8%	15.5%	0.4%	-1.6%	0.5%	-7.0%
SMILES	KAT2A inh	USP1 inh	VDR inh	PTAP TSG101 blk	PLK1 PBD block	TbPYK confirm	TbPYK ADP-Glo
Cc1cccc(NC(=O)c2sc3ncnc(N(C)C4CCCCC4)c3c2C)c1C	-6.7%	-20.5%	7.9%	x	x	x	x
Cc1cc(C)nc(Sc2nc(Cl)nc(N(c3ccccc3)c3ccccc3)n2)n1	40.4%	-5.5%	22.4µM*	-7.0%	13.4µM*	u	35.5µM*
Cc1[nH]c2ccccc2c1C1=CC(=O)C=CC1=O	x	-21.5%	28.2µM*	-6.6%	3.36µM*	0.562µM*	2.82µM*
CN1C(=CC=C2C=C(I)C(=O)C(I)=C2)C(C)(C)c2ccccc21	-10.3%	-22.3%	5.8%	u	55.0%	u	5.5%
Cc1ccc(C(=O)O)cc1-c1ccc(C=C2C(=O)c3ccccc3C2=O)o1	u	-16.7%	-11.0%	1.2%	u	x	x
COc1cc(N2C(=O)C=CC2=O)ccc1N1C(=O)C=CC1=O	x	-15.2%	u	-6.7%	2.38µM*	1.12µM*	1.78µM*
O=C(O)c1cc(N=Nc2c(O)ccc3ccccc23)cc(C(=O)O)c1	u	u	4.7%	-0.6%	9.47µM*	7.08µM*	12.6µM*
CCOc1cc(C(=O)N2CCc3c([nH]c4ccccc34)C2c2ccccc2)cc(OCC)c1OCC (stereo unspecified)	-6.8%	-26.3%	-2.7%	x	x	x	x
Oc1ccc(C23CC4CC(CC(C4)C2)C3)cc1O	-0.1%	-21.8%	10.0%	-5.5%	-17.5%	20µM*	20µM*
N#C/C(=N\Nc1ccc(S(=O)(=O)N2CCCCC2)cc1)C(N)=S	-14.7%	-16.7%	u	-1.6%	u	x	x
Cc1ccc(Cl)cc1N1CCN(C(=O)C2CCC(=O)N(C3CCCCCC3)C2)CC1 (stereo unspecified)	-11.9%	-8.0%	13.9%	-0.2%	-21.4%	x	x
CCn1c(C(=O)NCc2cccnc2)cc2sc(Cl)cc21	-2.5%	0.7%	-3.7%	-3.4%	-8.9%	u	u
CCC(C)C(NC(=O)CCC(=O)OCC(=O)[C@@]1(O)CCC2[C@@H]3CCC4=CC(=O)C=C[C@]4(C)C3[C@@H](O)C[C@@]21C)C(=O)O (stereo partly specified)	-0.8%	-17.9%	2.5%	-2.9%	-0.6%	x	x
O=c1[nH]c2sc3c(c2c2nncn12)CCCC3	-0.2%	-25.9%	1.7%	-2.7%	-26.4%	u	35.5µM*
CCN1/C(=C2/SC(=S)N(C)C2=O)C=Cc2cc(C)ccc21	x	-1.0%	31.2%	-10.4%	-19.9%	x	x
Cc1nc(NC(=O)c2ccco2)sc1C(=O)O	-7.6%	-12.6%	-0.1%	-6.6%	-4.5%	20µM*	-9.5%
